This is a sample that favours compounds with a hit; in the whole collection about 2.1% have one here.
U2OS ROS induce: ROS inducers in U2OS cancer cells, primary screen, cell-based, H2DCF-DA fluorescence. U2OS ROS induction. actives 2% (n = 46,000). AID 624156, 2012. ROS induction (% of piperlongumine), % at 10 µM; in the data active = ROS induction above about 79%, passing the limit was not always enough; inconclusive = no clear call, values can overlap the other calls;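 note: 0% = DMSO vehicle median and 100% = reference compound median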
YB-1 expression: inhibitors of YB-1 gene expression, primary screen, cell-based, fluorescence; actives 0.37% (n = 30,000); U2OS, qRT-PCR YB-1 vs CDIP delta delta Cp, 16 h; stronger effect = higher value; zero = DMSO, each unit about twofold; delta delta Cp (YB-1 minus CDIP) (test concentration not listed);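 active = delta delta Cp rounded down to an integer at or above 3, about 3 SD of DMSO wells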;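 note: higher means less YB-1 transcript or more CDIP transcript relative to DMSO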
* = called active by the depositor; ? = inconclusive; / = no result given.

SMILES | U2OS ROS induce | YB-1 expression
COc1ccc(S(=O)(=O)Nc2ccc3c(c2)C(=O)N([C@H](C)CO)C[C@H](C)[C@@H](CN(C)S(C)(=O)=O)O3)cc1 | 2 | 16*
COc1ccc(N(CC(=O)Nc2ccccc2Br)S(C)(=O)=O)cc1OC | -3 | /
N#Cc1c(N)nc(Sc2ccc(Cl)cc2)c(C#N)c1-c1ccccc1 | 33 | 0.33
COc1cccc(CN(C)C[C@@H]2OCc3cnnn3CCCC(=O)N([C@@H](C)CO)C[C@H]2C)c1 | ? | -0.64
C[C@@H]1CN([C@H](C)CO)C(=O)Cc2cc(NS(=O)(=O)c3ccc(Cl)cc3)ccc2O[C@H]1CN(C)Cc1ccccc1 | 0 | 0.17
CC(C)c1cc(NC2CCCCC2)n2c(nc3ccccc32)c1C#N | 164* | /
COc1ccc([Si](C)(C)[C@@H]2[C@@H](CCO)O[C@]3(C(=O)N(Cc4ccccc4)c4ccc(NC(C)=O)cc43)[C@H]2C)cc1 | 67 | 0.45
O=C1O[C@@H](c2ccccc2)[C@@H](c2ccccc2)N2[C@@H](c3ccc(OCCO)cc3)[C@]3(C(=O)Nc4ccccc43)[C@@H](C(=O)NC[C@H](O)c3ccccc3)[C@H]12 | 103* | -0.17
CC(C)(C)N=C(NS(=O)(=O)c1ccc(Br)cc1)c1ccccc1 | -7 | /
CC(=O)Nc1ccc(NC(=O)CN(c2ccc(C)cc2C)S(C)(=O)=O)cc1 | -6 | /
COc1ccc(C(=O)Cn2c3ccccc3n3nc(-c4ccccc4)nc23)cc1OC | -3 | /
COc1ccc([Si](C)(C)[C@H]2[C@H](CCO)O[C@@]3(C(=O)N(Cc4ccc(N5CCCCC5=O)cc4)c4ccccc43)[C@@H]2C)cc1 | 74 | 0.21
C[C@@H]1CN([C@@H](C)CO)C(=O)CCCn2nncc2CO[C@@H]1CN(C)Cc1ccc(-c2ccccc2)cc1 | 91* | -0.14
CCc1cccc(NC(=O)C2CCN(c3nn4c(=O)cc(C)nc4s3)CC2)c1 | -6 | /
Cc1nc2ccc(S(=O)(=O)NCC(=O)N3CCCC3)cc2s1 | -7 | /
CCN(CC(=O)Nc1ccc(C)c(C)c1)S(=O)(=O)c1ccc(C)cc1 | -2 | /
O=C(Nc1cc(C(=O)Nc2ccccc2O)cc(C(=O)Nc2ccccc2O)c1)c1ccccc1 | 97* | /
COc1ccc(NC(=O)CSc2nc(C)cc(=O)[nH]2)cc1 | 5 | /
O=C1O[C@@H](c2ccccc2)[C@@H](c2ccccc2)N2[C@@H](c3ccc(OCCO)cc3)[C@]3(C(=O)Nc4ccccc43)[C@@H](C(=O)N3CCN(c4ncccn4)CC3)[C@H]12 | 97* | -0.19
COc1ccc(-c2c(C)nn3c(N4CCC(C)CC4)cc(C)nc23)cc1OC | 93* | /
O=C(N/N=C/c1ccc(F)cc1)c1ccccn1 | -4 | 0.21
Cc1ccccc1CS(=O)(=O)Cc1ccc(C(=O)NC2CC2)o1 | -4 | /
CCCNC(=O)OCN1C(=O)c2ccc(N)cc2C1=O | -3 | /
CC1(c2ccc(F)cc2)CC(=O)c2cc(O)ccc2O1 (stereo unspecified) | -5 | /
COCCCNC(=O)[C@@]1(Cc2ccccc2CN=[N+]=[N-])N=C(c2ccc(OCCCO)cc2)O[C@H]1c1ccccc1 | 26 | 0.58
SMILES | U2OS ROS induce | YB-1 expression
C[C@H](CO)N1C[C@H](C)[C@H](CN(C)S(=O)(=O)c2ccc(F)cc2)Oc2ccc(NC(=O)Nc3ccc(C(F)(F)F)cc3)cc2CC1=O | 85* | 0.4
Cc1cc(C(=O)Nc2cccc3c2O[C@H](CN(C)Cc2ccc(-c4ccccc4)cc2)[C@H](C)CN([C@@H](C)CO)C3=O)n(C)n1 | 19 | -0.41
O=C(c1ccccc1)N1Cc2ccccc2[C@H]2OC(c3ccc(OCCCO)cc3)=N[C@@]2(CCS(=O)(=O)c2ccccc2)C1=O | 100* | -0.56
CC(C)(C)Nc1nc(Cl)nc(N(C#N)CN2C(=O)c3ccccc3S2(=O)=O)n1 | 94* | /
C[C@H]1CN([C@@H](C)CO)C(=O)c2cccc(NC(=O)c3ccc(-c4nccs4)cc3)c2O[C@H]1CN(C)S(=O)(=O)c1cccs1 | 83* | 0.085
CCC(CC)C(=O)N1c2ccccc2Sc2ccccc21 | 2 | /
CCC(=O)Nc1ccc(S(=O)(=O)Nc2nccc(/C=C/c3ccccc3Cl)n2)cc1 | 3 | /
COCCOC(=O)N1C(=O)[C@@]2(c3ccccc31)[C@H](c1ccccc1OCCO)N1[C@H](c3ccccc3)[C@H](c3ccccc3)OC(=O)[C@H]1[C@@H]2C(=O)N1CCN(c2ncccn2)CC1 | 111* | -0.065
O=C(CSc1nc2nccnc2c(=O)n1Cc1ccccc1)Nc1ccccc1C(F)(F)F | -9 | /
COc1ccccc1CNC(=O)C1CCCN(S(=O)(=O)c2ccc(C)cc2)C1 (stereo unspecified) | 5 | /
CCOc1ccc(-c2cc(NC(=O)Nc3ccc(F)cc3)c(C(=O)OC)s2)cc1 | 35 | /
C[C@@H]1CCCCO[C@H](CN(C)C(=O)Nc2ccc3c(c2)OCO3)[C@@H](C)CN([C@H](C)CO)C(=O)c2cc(NC(=O)CCC(F)(F)F)ccc2O1 | -6 | -0.0058
CCOC(=O)c1cnc2c(ccc3ccccc32)c1NCC(C)C | 15 | /
CC(C)CCNC(=O)c1csc2c1CCCC2 | -10 | /
C[C@@H]1CN([C@@H](C)CO)C(=O)Cc2cc(NC(=O)Cn3cnnn3)ccc2O[C@@H]1CN(C)Cc1ccncc1 | 0 | 0.13
COC(=O)C(CC#Cc1ccc2c(c1)[C@]1(C(=O)N2)[C@H](c2ccc(OCCO)cc2)N2[C@H](c3ccccc3)[C@H](c3ccccc3)OC(=O)[C@H]2[C@@H]1C(=O)N1CCN(c2ncccn2)CC1)C(=O)OC | 54 | -0.17
COc1ccc(-c2cc(C(F)F)n3ncc(C(=O)Nc4cccc(NC(C)=O)c4)c3n2)cc1 | 155* | /
Cc1cc(C(=O)Nc2cccc3c2O[C@H](CN(C)Cc2ccc(-c4ccccc4)cc2)[C@H](C)CN([C@H](C)CO)C3=O)n(C)n1 | 16 | -0.13
O=C(Nc1ccccc1Cl)c1cc2ccccc2cc1O | 23 | -0.35
C[C@H](CO)N1C[C@H](C)[C@@H](CN(C)S(=O)(=O)c2ccc(Oc3ccccc3)nc2)OCc2cnnn2CCCC1=O | 2 | 0.069
C[C@H](CO)N1C[C@H](C)[C@H](CN(C)C(=O)Nc2ccccc2)Oc2ncc(C#Cc3ccc(F)cc3)cc2C1=O | 132* | -0.51
CCCN(C(=O)Cc1noc2ccc(C)cc12)c1ccc(F)cc1 | 19 | /

Screening data: PubChem, Broad Institute
